Reference: PubChem BioAssay (Tox21)
“And” between values parts separate entries of the source, which are not always exact repeats. Identical values can stand only once. Records with an inconclusive call do not appear. A call without a number means that no potency is given here. The source made the active and inactive calls. Calls follow the shape of the dose curve; as a rule, active = well fitted inhibition curve with a large enough effect in the repeat runs; inconclusive = weak or mixed curves; inactive = flat fitted curve, though single readings scatter. Starred links: 1 amine or outer side, 2 acyl side, 3 side chain; linkers in the order of their positions; H or OH if unused. Positions of bridges follow the written chain, without caps; N, C: chain ends. Non-standard residues stand in square brackets, D forms with d. Residues, ends and D or L forms follow the SMILES beside them. Chains are numbered I, II in the order given. Actinocin(9to1) = Cc1c2oc3c(C)ccc(C(=O)[*:1])c3nc-2c(C(=O)[*:2])c(N)c1=O; NMeV = CN[C@H](C(=O)O)C(C)C; Sar = CNCC(=O)O

biological target: Voltage-gated inwardly rectifying potassium channel KCNH2 (Homo sapiens) (UniProt Q12809); assay: Human Ether-a-go-go-Related Gene (hERG) channel small molecule antagonists: fluorescence cell-based qHTS assay (AID 1671200); conditions: hERG-U2OS cells, FluxOR thallium flux fluorescence; series mostly up to 76.8 µM; also: nearly all actives have a fitted effect of over 50% in size
Sequence (Q12809 whole entry, looked up): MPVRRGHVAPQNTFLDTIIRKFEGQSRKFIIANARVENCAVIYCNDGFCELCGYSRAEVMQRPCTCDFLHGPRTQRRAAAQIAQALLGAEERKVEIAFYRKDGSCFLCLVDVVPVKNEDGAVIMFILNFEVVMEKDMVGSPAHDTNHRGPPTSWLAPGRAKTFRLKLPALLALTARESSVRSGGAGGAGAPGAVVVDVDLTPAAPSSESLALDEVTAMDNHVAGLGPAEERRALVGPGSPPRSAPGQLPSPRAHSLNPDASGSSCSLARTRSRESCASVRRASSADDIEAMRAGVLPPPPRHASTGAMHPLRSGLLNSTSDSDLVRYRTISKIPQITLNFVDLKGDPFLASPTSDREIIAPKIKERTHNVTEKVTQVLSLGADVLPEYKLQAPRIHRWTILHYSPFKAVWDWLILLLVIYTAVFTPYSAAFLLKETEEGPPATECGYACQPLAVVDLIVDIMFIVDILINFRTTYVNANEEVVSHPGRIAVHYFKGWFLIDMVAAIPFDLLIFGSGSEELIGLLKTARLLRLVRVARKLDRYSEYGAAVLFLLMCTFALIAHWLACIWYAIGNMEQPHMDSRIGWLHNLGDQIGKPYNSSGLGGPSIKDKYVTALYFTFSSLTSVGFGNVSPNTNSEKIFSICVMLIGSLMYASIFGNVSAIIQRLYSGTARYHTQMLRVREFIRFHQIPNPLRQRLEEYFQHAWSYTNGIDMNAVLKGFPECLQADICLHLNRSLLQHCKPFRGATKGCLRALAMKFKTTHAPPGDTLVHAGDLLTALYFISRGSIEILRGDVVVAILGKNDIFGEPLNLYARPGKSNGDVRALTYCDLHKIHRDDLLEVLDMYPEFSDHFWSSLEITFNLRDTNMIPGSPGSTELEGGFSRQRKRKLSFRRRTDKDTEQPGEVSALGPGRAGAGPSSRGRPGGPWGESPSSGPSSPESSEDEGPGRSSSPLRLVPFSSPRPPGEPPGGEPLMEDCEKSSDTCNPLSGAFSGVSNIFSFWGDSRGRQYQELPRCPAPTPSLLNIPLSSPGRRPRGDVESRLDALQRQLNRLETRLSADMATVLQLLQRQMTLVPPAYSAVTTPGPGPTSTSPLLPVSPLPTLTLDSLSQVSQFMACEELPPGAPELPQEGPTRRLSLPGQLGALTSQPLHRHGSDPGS
How it was run: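 Cell line hERG-U2OS; dye FluxOR II, 1 h RT dark; Tl+ stimulus; ex 480/em 540 nm, read each second for 2 min.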
Potency is read from the fitted curve at half-maximal effect.

Compound	Potency	activity change, negative = inhibition
CCN(CC)C(=O)Nc1ccc(OCC(O)CNC(C)(C)C)c(C(C)=O)c1 (centres undefined)	inactive	
CCOc1ccccc1C(N)=O	inactive	
CC(=O)Nc1ccc(C(=O)CCl)cc1	inactive	
c1ccc2c(c1)-c1cccc3c1c-2cc1ccccc13	inactive	
NCCO	inactive	
CC(=O)OCCOCCOCCOC(C)=O	inactive	
CCCCCCCCCCCCCCCCCl		-0.466% [at 15.8 µM] (inactive)
O=C(Nc1ccccc1SSc1ccccc1NC(=O)c1ccccc1)c1ccccc1	inactive	
CC(COc1ccccc1)N(CCCl)Cc1ccccc1 (centres undefined)	19.7 µM (active) and 24.5 µM (active)	
Nc1ccc2cc3ccccc3cc2c1	inactive	
O=C(O)c1cn(-c2ccc(F)cc2)c2cc(N3CCNCC3)c(F)cc2c1=O	inactive	
BrC1CCC(Br)C(Br)CCC(Br)C(Br)CCC1Br (centres undefined)	15.4 µM (active)	
O=C1NCC2(CCN(CCc3ccccc3)CC2)O1	inactive	
OCCN1CCNCC1	inactive	
O=C(O)CCc1ccccc1	inactive	
COC(=O)c1cccc(C(=O)OC)c1	inactive	
COc1cc(C(=S)N2CCOCC2)ccc1O	inactive	
CC(C)C(=O)c1c(C(C)C)nn2ccccc12	inactive	
Cc1c2oc3c(C)ccc(C(=O)N[C@@H]4C(=O)N[C@H](C(C)C)C(=O)N5CCC[C@H]5C(=O)N(C)CC(=O)N(C)[C@@H](C(C)C)C(=O)O[C@@H]4C)c3nc-2c(C(=O)N[C@@H]2C(=O)N[C@H](C(C)C)C(=O)N3CCC[C@H]3C(=O)N(C)CC(=O)N(C)[C@@H](C(C)C)C(=O)O[C@@H]2C)c(N)c1=O (I: T[dV]P[Sar][NMeV] / II: T[dV]P[Sar][NMeV]; ester I:1-I:C, II:1-II:C; linker I:N-II:N via Actinocin(9to1))	inactive	
